Data as given in PubChem BioAssay (EPA / NIEHS).
Where “and” joins values, the source holds several entries; their conditions need not be identical. Equal values may be shown once. Records with an inconclusive call do not appear. Calls of active or inactive are those of the source. The calls were made as follows, unless noted: active = hit-call score of the fitted dose curve at least 0.9, where 1 is the maximum; inconclusive = response in the unintended direction; inactive = score below 0.9.

What was measured:
[1] = read-out: Intercellular Adhesion Molecule 1 (ICAM1), ICAM1 (gene 3383); experiment: BSK_3C_ICAM1: BioMAP Diversity Plus: 3C Assay for Intercellular Adhesion Molecule 1 (ICAM1) Biomarker Activity (AID 2283003; active = hit-call score of the fitted dose curve at least 0.9, where 1 is the maximum; inactive = score below 0.9); details: primary human endothelial cells (HUVEC); actives raise or lower the signal
Outline: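 Primary human umbilical vein endothelial cells in the BioMAP 3C system were exposed to chemicals for 24 h, then ICAM-1 was quantified by ELISA. Activity was fitted bidirectionally against the DMSO negative control baseline.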

[2] = BSK_3C_Proliferation: Cell Proliferation Assessment in the BioMAP Diversity Plus: 3C Assay (AID 2283006; active = hit-call score of the fitted dose curve at least 0.9, where 1 is the maximum; inactive = score below 0.9;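 as to AC50: potency may reflect either rise or fall in cell number versus DMSO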); details: primary human endothelial cells (HUVEC)
Outline: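 Human umbilical vein endothelial cells were grown sub-confluent and exposed to chemical for 48 h, then fixed with 10% TCA and stained with 0.1% sulforhodamine B; absorbance at 560 nm gave relative cell number, fitted bidirectionally against DMSO baseline.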

[3] = target: human RAR-related Orphan Receptor beta (RORb), RORB (gene 6096) (UniProt Q92753); experiment: ATG_RORb_TRANS: Attagene TRANS-FACTORIAL HepG2 Assay for human RAR-related Orphan Receptor beta (RORb) (AID 2283010)
Chain of human RAR-related Orphan Receptor beta (RORb), RORB (gene 6096) (Q92753 whole entry, looked up, the tested form may be a part): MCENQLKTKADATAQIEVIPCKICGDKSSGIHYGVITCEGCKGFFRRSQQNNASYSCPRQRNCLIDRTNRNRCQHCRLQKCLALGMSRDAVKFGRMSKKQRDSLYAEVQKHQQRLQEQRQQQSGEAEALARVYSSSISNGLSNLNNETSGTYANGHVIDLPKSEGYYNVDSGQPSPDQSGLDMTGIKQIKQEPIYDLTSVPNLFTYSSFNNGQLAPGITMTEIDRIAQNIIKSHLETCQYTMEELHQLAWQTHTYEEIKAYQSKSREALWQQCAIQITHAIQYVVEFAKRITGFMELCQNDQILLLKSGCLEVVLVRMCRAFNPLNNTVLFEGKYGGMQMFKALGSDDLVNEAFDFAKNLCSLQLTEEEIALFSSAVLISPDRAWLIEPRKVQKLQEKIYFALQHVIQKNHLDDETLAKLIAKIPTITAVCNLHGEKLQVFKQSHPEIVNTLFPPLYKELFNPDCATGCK
Outline: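 HepG2 cells were transiently transfected with multiplexed GAL4-UAS reporter units expressing chimeric nuclear receptor–GAL4 proteins, then dosed for 24 h. Reporter mRNA was quantified by RT-PCR with fluorescent labelling and capillary electrophoresis; gain of signal was fitted relative to DMSO.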

[4] = target: Retinoic acid receptor RXR-alpha (Homo sapiens) (UniProt P19793); experiment: ATG_RXRa_TRANS: Attagene TRANS-FACTORIAL HepG2 Assay for human Retinoid X Receptor alpha (RXRa) (AID 2283012)
Chain of Retinoic acid receptor RXR-alpha (Homo sapiens) (P19793 whole entry, looked up, the tested form may be a part): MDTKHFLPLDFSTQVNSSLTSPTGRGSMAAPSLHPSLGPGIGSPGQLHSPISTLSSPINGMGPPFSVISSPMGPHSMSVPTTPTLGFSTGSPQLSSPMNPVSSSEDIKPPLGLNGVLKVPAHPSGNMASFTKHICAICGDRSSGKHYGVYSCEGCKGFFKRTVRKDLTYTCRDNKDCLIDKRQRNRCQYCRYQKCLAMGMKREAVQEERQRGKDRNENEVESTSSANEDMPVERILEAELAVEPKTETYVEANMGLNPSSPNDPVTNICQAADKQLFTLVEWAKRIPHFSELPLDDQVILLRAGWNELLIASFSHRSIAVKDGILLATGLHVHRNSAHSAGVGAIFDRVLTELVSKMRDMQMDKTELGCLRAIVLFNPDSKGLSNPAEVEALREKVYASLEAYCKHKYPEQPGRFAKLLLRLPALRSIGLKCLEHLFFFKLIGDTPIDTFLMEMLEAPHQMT
Outline: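 HepG2 cells transiently transfected with multiplexed GAL4-UAS reporter units and chimeric NR-GAL4 fusions, dosed 24 h. Reporter mRNA measured by RT-PCR, FAM labelling, HpaI digestion and capillary electrophoresis; gain-of-signal fitted relative to DMSO baseline.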

[5] = target: Retinoic acid receptor alpha (Homo sapiens) (UniProt P10276); experiment: ATG_RARa_TRANS: Attagene TRANS-FACTORIAL HepG2 Assay for human Retinoic Acid Receptor alpha (RARa) (AID 2283005)
Chain of Retinoic acid receptor alpha (Homo sapiens) (P10276 whole entry, looked up, the tested form may be a part): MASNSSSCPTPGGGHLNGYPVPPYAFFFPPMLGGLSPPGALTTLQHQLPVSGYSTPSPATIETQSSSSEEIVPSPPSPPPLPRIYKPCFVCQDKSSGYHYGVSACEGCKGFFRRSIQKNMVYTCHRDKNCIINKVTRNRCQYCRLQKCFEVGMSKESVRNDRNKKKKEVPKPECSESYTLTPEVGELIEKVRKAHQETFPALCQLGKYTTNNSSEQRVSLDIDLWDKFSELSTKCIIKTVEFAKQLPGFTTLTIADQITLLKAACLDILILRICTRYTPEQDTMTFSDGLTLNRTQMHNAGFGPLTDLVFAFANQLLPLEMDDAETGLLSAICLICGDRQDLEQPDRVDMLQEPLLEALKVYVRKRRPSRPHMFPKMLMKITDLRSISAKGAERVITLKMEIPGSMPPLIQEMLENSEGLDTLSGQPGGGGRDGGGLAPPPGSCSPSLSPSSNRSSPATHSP
Outline: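 HepG2 transiently transfected with multiplex GAL4-UAS reporter units including a human RARa–GAL4 chimera; 24 h compound exposure. Reporter mRNA quantified by RT-PCR, 6-FAM labeling and capillary electrophoresis; gain of signal versus DMSO.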

[6] = target: human Retinoic Acid Receptor gamma (RARg), RARG (gene 5916) (UniProt P13631); experiment: ATG_RARg_TRANS: Attagene TRANS-FACTORIAL HepG2 Assay for human Retinoic Acid Receptor gamma (RARg) (AID 2283009)
Chain of human Retinoic Acid Receptor gamma (RARg), RARG (gene 5916) (P13631 whole entry, looked up, the tested form may be a part): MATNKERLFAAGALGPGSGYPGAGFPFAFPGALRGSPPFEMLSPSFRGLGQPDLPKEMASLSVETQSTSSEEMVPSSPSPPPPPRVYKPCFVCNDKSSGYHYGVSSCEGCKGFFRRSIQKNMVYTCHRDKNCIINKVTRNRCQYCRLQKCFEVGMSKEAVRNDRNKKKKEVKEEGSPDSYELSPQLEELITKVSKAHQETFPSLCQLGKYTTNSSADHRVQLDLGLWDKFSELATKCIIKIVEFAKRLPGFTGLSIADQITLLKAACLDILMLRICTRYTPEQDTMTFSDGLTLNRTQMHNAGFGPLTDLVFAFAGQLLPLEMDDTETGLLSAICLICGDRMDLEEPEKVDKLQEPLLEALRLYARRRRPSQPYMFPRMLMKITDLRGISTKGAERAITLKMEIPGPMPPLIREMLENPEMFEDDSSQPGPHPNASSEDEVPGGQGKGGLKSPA
Outline: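 HepG2 cells transiently transfected with multiplexed reporter units expressing chimeric RARg-GAL4 and GAL4-UAS-driven reporters; 24 h compound exposure. Reporter mRNA quantified by RT-PCR with fluorescent labelling and capillary electrophoresis; gain-of-signal fitted relative to DMSO baseline.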

[7] = target: human RAR-related Orphan Receptor gamma (RORg), RORC (gene 6097) (UniProt P51449); experiment: ATG_RORg_TRANS: Attagene TRANS-FACTORIAL HepG2 Assay for human RAR-related Orphan Receptor gamma (RORg) (AID 2283011)
Chain of human RAR-related Orphan Receptor gamma (RORg), RORC (gene 6097) (P51449 whole entry, looked up, the tested form may be a part): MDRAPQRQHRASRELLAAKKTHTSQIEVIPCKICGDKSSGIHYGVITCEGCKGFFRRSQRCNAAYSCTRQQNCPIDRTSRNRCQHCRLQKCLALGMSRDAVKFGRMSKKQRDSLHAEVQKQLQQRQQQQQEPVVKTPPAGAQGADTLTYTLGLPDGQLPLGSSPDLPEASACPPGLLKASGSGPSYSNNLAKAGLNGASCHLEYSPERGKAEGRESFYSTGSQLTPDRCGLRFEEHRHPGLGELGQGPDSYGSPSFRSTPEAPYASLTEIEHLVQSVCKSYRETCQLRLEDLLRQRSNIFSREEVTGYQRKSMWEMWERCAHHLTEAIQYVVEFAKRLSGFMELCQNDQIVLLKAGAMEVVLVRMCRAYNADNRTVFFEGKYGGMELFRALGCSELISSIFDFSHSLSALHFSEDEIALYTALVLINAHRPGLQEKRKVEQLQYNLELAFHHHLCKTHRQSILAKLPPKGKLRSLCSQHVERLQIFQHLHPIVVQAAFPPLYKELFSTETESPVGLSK
Outline: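 Transient MRTU transfection of HepG2 (TRANS format, exogenous NR-Gal4 chimera). 24 h dosing. Total RNA → oligo(dT) RT → PCR → 6-FAM labelling → HpaI cut → CE. Gain vs DMSO.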

[8] = target: human Peroxisome Proliferator-activated Receptor delta (PPARd), PPARD (gene 5467) (UniProt Q03181); experiment: ATG_PPARd_TRANS: Attagene TRANS-FACTORIAL HepG2 Assay for human Peroxisome Proliferator-activated Receptor delta (PPARd) (AID 2283002)
Chain of human Peroxisome Proliferator-activated Receptor delta (PPARd), PPARD (gene 5467) (Q03181 whole entry, looked up, the tested form may be a part): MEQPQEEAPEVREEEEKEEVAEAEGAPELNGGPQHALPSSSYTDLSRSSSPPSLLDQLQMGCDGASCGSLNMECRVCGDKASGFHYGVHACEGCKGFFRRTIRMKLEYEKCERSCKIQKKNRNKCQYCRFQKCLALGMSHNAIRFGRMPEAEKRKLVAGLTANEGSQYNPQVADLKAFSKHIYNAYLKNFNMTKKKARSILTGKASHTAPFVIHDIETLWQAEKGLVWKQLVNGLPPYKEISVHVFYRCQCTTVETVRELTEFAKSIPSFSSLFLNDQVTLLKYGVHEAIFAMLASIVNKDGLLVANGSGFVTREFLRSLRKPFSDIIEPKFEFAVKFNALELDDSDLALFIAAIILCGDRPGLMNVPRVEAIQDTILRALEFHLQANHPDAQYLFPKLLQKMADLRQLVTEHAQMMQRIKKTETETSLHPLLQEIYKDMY
Outline: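 Read-out: reporter mRNA induction, quantified by fluorescent RT-PCR products resolved by capillary electrophoresis. Human HepG2 liver cells carried transiently transfected Gal4-UAS reporter constructs with chimeric NR-Gal4 fusions. Cells were dosed for 24 h; DMSO served as baseline.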

[9] = target: Nuclear receptor subfamily 1 group I member 2 (Homo sapiens) (UniProt O75469); experiment: ATG_PXR_TRANS: Attagene TRANS-FACTORIAL HepG2 Assay for human Pregnane X Receptor (PXR) (AID 2283008)
Chain of Nuclear receptor subfamily 1 group I member 2 (Homo sapiens) (O75469 whole entry, looked up, the tested form may be a part): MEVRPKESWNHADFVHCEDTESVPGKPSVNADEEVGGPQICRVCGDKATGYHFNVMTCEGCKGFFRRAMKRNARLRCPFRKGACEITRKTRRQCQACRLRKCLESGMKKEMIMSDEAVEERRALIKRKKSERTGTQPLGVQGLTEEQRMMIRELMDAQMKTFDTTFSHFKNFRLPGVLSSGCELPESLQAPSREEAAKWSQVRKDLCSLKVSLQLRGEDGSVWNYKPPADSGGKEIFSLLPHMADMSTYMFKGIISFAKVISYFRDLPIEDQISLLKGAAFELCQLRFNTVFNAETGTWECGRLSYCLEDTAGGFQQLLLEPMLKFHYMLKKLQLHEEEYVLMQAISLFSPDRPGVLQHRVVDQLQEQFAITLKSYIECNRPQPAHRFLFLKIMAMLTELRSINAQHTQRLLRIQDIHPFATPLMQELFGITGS
Outline: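 Fluorescence intensity of FAM-labelled, HpaI-digested reporter amplicons, separated by capillary electrophoresis, quantifies induction. HepG2 cells with PXR-Gal4 trans-reporter system were exposed 24 h; DMSO defines baseline.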

[10] = target: Peroxisome proliferator-activated receptor gamma (Homo sapiens) (UniProt P37231); experiment: ATG_PPARg_TRANS: Attagene TRANS-FACTORIAL HepG2 Assay for human Peroxisome Proliferator-activated Receptor-gamma (PPARg) (AID 2283007)
Chain of Peroxisome proliferator-activated receptor gamma (Homo sapiens) (P37231 whole entry, looked up, the tested form may be a part): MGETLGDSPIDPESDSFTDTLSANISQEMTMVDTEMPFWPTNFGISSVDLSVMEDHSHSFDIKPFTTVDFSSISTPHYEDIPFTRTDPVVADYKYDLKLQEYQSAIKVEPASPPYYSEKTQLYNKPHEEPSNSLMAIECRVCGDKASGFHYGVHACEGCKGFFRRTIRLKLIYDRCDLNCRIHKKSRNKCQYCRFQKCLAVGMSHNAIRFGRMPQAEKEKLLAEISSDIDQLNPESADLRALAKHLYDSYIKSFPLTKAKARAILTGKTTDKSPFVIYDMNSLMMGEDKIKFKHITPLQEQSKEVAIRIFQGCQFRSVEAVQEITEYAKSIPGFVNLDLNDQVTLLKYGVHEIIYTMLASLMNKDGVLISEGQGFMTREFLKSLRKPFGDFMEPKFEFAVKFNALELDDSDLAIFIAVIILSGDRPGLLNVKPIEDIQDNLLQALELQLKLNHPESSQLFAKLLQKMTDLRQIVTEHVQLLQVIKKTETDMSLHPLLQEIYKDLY
Outline: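 Liver-derived HepG2 cells expressing an exogenous NR-Gal4 chimera alongside GAL4-UAS reporter genes; 24 h exposure. Fluorescence of reporter RT-PCR products, separated by capillary electrophoresis, gives mRNA induction relative to DMSO.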

Measured: AC50

C[C@]12CC[C@@H]3c4ccc(O)cc4CC[C@H]3[C@@H]1CCC2=O
inactive: [1] | [3] | [4]
active: [2] 20.7 µM

CCCC(=O)OCCC(C)C
inactive: [1] | [5] | [2] | [6] | [7]

CN(C[C@@H](CC[N+]12CCC(C3CCCCC3)(CC1)CC2)c1ccc(Cl)c(Cl)c1)C(=O)c1cc(C(F)(F)F)cc(C(F)(F)F)c1
active: [1] 39 µM | [2] 12.9 µM
inactive: [8] | [9] | [6] | [3] | [7] | [4]

O=c1ccc2ccccc2o1
inactive: [1] | [5] | [2]

CC/C(=C(/CC)c1ccc(O)cc1)c1ccc(O)cc1
inactive: [6] | [3] | [4]
active: [1] 32.8 µM | [2] 20 µM

CN(C)c1ccc(C(=C2C=CC(=[N+](C)C)C=C2)c2ccc(N(C)C)cc2)cc1
inactive: [8] | [4]
active: [1] 10.3 µM | [2] 2.42 µM | [10] 16.8 µM

O=C(OCCCCCCOC(=O)c1ccccc1)c1ccccc1
inactive: [8] | [1] | [9] | [6] | [7]
active: [2] 20.7 µM

O=c1[nH]sc2ccccc12
inactive: [8] | [10] | [3] | [7]
active: [1] 18.2 µM | [2] 1.55 µM

CCN(CC)C(=O)c1cc(S(=O)(=O)Cc2ccccc2)c(N2CCC(c3ccccc3)CC2)cc1N(CC)CCN(C)C
active: [1] 28.7 µM | [2] 6.12 µM | [9] 91 nM
inactive: [5] | [6]

CC(C)(c1cc(Br)c(O)c(Br)c1)c1cc(Br)c(O)c(Br)c1
inactive: [5] | [6] | [4]
active: [1] 36 µM | [2] 28 µM | [9] 6.78 µM and 10.5 µM

Cc1occc1C(=O)Nc1ccc(C(=O)N2CCC(F)(F)/C(=C\C(=O)N3CCC(N4CCCCC4)CC3)c3ccccc32)cc1
active: [10] 59.6 µM | [9] 25500 nM
inactive: [1] | [2]

CC[C@H](NC(=O)c1cc(F)ccc1NS(=O)(=O)c1cccc2cccnc12)c1ccccc1
inactive: [8] | [1] | [2] | [4]
active: [10] 13.1 µM | [9] 12.4 nM

CN(C)C(=O)C1(N2CCCCC2)CCN(CC[C@@]2(c3ccc(Cl)c(Cl)c3)CN(C(=O)c3ccccc3)CCO2)CC1
active: [1] 36.8 µM | [2] 6.91 µM
inactive: [8] | [9] | [4]

Oc1ccc2ccccc2c1
active: [2] 10.7 µM
inactive: [1] | [10] | [9] | [3] | [4]

CC1=CC(=O)/C(=C(/C)O)C(=O)O1
inactive: [8] | [1] | [2] | [3]

CCO[Si](CCCNC(N)=O)(OCC)OCC
inactive: [1] | [5] | [2] | [6] | [7] | [4]

CCCCCCCCN(C)CCCCCCCC
inactive: [8] | [1] | [2] | [9] | [6] | [3] | [4]

CC(=O)N1CCN(c2ccc(OC[C@H]3CO[C@](Cn4ccnc4)(c4ccc(Cl)cc4Cl)O3)cc2)CC1
inactive: [1] | [10] | [9] | [7]
active: [2] 23.8 µM

O=C(O)Cn1c(=O)n(Cc2ccc(Br)cc2F)c(=O)c2ccc(Cl)cc21
active: [10] 6.18 µM | [9] 11000 nM
inactive: [1] | [2] | [6] | [7] | [4]

Cc1ccc(C(C)C)cc1
inactive: [8] | [1] | [2] | [9] | [7]

Cc1cn([C@H]2C[C@H](N=[N+]=[N-])[C@@H](CO)O2)c(=O)[nH]c1=O
inactive: [8] | [1] | [2] | [10] | [9] | [4]

CCCCCCCCCC(=O)O
active: [10] 29.2 µM and 12.3 µM
inactive: [1] | [2] | [9] | [6] | [3] | [4]

CN1C(=O)CC[C@H]1c1cccnc1
inactive: [1] | [2] | [10] | [9] | [7]
